Drawing on PubChem BioAssay (EPA / NIEHS), this text covers outcome and AC50 for six molecules.

Read-out in assay [1]: Human Leukocyte Antigen - DR isotype (HLADR), HLA-DRA (gene 3122)
Kind of assay: BSK_3C_HLADR: BioMAP Diversity Plus: 3C Assay for Human Leukocyte Antigen - DR isotype (HLADR) Biomarker Activity (AID 2283019).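 On outcome: ELISA of cell-surface HLA-DR on HUVEC 24 h after dosing.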 Particulars: primary human endothelial cells (HUVEC); actives raise or lower the signal. In a few lines:
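Primary human umbilical vein endothelial cells (3C system) were dosed with compound and cell-surface HLA-DR was quantified by ELISA at 24 h. Activity was fitted bidirectionally against DMSO as negative control and baseline.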

Read-out in assay [2]: Interleukin-8 (IL8), CXCL8 (gene 3576)
Kind of assay: BSK_3C_IL8: BioMAP Diversity Plus: 3C Assay for Interleukin-8 (IL8) Biomarker Activity (AID 2283020). Particulars: primary human endothelial cells (HUVEC); actives raise or lower the signal. In a few lines: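 Primary human umbilical vein endothelial cells were dosed for 24 h. IL-8 was quantified by ELISA and fitted bidirectionally against DMSO. Cytotoxicity was assessed in parallel cultures by SRB staining at 560 nm.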

Read-out in assay [3]: Monokine induced gamma interferon (MIG), CXCL9 (gene 4283)
Kind of assay: BSK_3C_MIG: BioMAP Diversity Plus: 3C Assay for Monokine induced gamma interferon (MIG) Biomarker Activity (AID 2283021).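 On AC50: MIG protein level measured by immunoassay in the treated endothelial cultures.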 Particulars: primary human endothelial cells (HUVEC); actives raise or lower the signal. The essentials: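 HUVEC primary endothelial cultures dosed with chemical; MIG quantified by ELISA at 24 h. Data fitted bidirectionally against DMSO control, with parallel SRB total-protein staining for cytotoxicity.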

The nature of assay [4]: BSK_3C_SRB: Viability Assessment in the BioMAP Diversity Plus: 3C Assay (AID 2283023).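 Further: fitted both ways against DMSO so a hit may be signal rise or drop.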 As to conditions: primary human endothelial cells (HUVEC). In a few lines:
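Primary human umbilical vein endothelial cells in the 3C system were read 24 h after compound dosing. Total protein was stained with 0.1% sulforhodamine B after 10% TCA fixation and read at 560 nm, with bidirectional fitting against DMSO as baseline.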

Read-out in assay [5]: Matrix Metallopeptidase 1 (MMP1), MMP1 (gene 4312)
Kind of assay: BSK_BE3C_MMP1: BioMAP Diversity Plus: BE3C Assay for Matrix Metallopeptidase 1 (MMP1) Biomarker Activity (AID 2283024). Particulars: primary human bronchial epithelial cells; actives raise or lower the signal. The essentials:
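Human primary bronchial epithelial cells (BE3C system) dosed for 24 h; MMP-1 quantified by ELISA. Bidirectional fit against DMSO; cytotoxicity tracked in parallel cultures by SRB total-protein staining.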

Read-out in assay [6]: Pselectin, SELP (gene 6403)
Kind of assay: BSK_4H_Pselectin: BioMAP Diversity Plus: 4H Assay for Pselectin Biomarker Activity (AID 2283026). Particulars: primary human endothelial cells (HUVEC); actives raise or lower the signal. The essentials:
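Primary human umbilical vein endothelial cells were treated 24 h, and cell-surface P-selectin was then quantified by ELISA. Bidirectional fit versus DMSO; cytotoxicity checked in parallel cultures by SRB total-protein staining.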

The nature of assay [7]: BSK_4H_SRB: Viability Assessment in the BioMAP Diversity Plus: 4H Assay (AID 2283027).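 Further: cells exposed to compound for 24 h before staining.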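 On AC50: curves fitted both ways versus DMSO so AC50 may be loss or gain.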 As to conditions: primary human endothelial cells (HUVEC). In a few lines:
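Human umbilical vein endothelial cells were dosed with chemical and, after 24 h, fixed with 10% TCA, stained with 0.1% sulforhodamine B, and read at 560 nm to give total protein as a cytotoxicity measure. Bidirectional fitting relative to DMSO control.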

Assay [8] can be described thus: BSK_BE3C_SRB: Viability Assessment in the BioMAP Diversity Plus: BE3C Assay (AID 2283028).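 On AC50: fitted both ways so AC50 may mark signal gain or loss versus DMSO.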 Particulars: primary human bronchial epithelial cells. The essentials: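 Human primary bronchial epithelial cells were exposed to test chemicals for 24 h. Total protein in parallel cultures was then measured by staining with 0.1% sulforhodamine B after 10% TCA fixation, with absorbance read at 560 nm. Activity was fitted bidirectionally against DMSO.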

Read-out in assay [9]: Thrombomodulin, THBD (gene 7056)
Kind of assay: BSK_3C_Thrombomodulin: BioMAP Diversity Plus: 3C Assay for Thrombomodulin Biomarker Activity (AID 2283029). As to conditions: primary human endothelial cells (HUVEC); actives raise or lower the signal. In a few lines:
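Human umbilical vein endothelial cells were exposed to chemicals for 24 h; cell-surface thrombomodulin quantified by ELISA, with bidirectional fitting against DMSO baseline.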

Read-out in assay [10]: Urokinase-type plasminogen activator receptor (uPAR), PLAUR (gene 5329)
Description: BSK_4H_uPAR: BioMAP Diversity Plus: 4H Assay for Urokinase-type plasminogen activator receptor (uPAR) Biomarker Activity (AID 2283030). As to conditions: primary human endothelial cells (HUVEC); actives raise or lower the signal. The essentials: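 Primary human umbilical vein endothelial cells were exposed to chemical for 24 h before cell-surface uPAR was quantified by ELISA. Activity was fitted bidirectionally against the DMSO negative control baseline.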

Read-out in assay [11]: Human Leukocyte Antigen - DR isotype (HLADR), HLA-DRA (gene 3122)
Kind of assay: BSK_BE3C_HLADR: BioMAP Diversity Plus: BE3C Assay for Human Leukocyte Antigen - DR isotype (HLADR) Biomarker Activity (AID 2283032). As to conditions: primary human bronchial epithelial cells; actives raise or lower the signal. The essentials:
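Human primary bronchial epithelial cells (BE3C system) exposed to compound for 24 hours; cell-surface HLA-DR measured by ELISA, fitted bidirectionally relative to DMSO. Total protein by SRB in parallel cultures tracked cytotoxicity.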

Read-out in assay [12]: Interferon-gamma inducible Protein 10 (IP10), CXCL10 (gene 3627)
Kind of assay: BSK_BE3C_IP10: BioMAP Diversity Plus: BE3C Assay for Interferon-gamma inducible Protein 10 (IP10) Biomarker Activity (AID 2283034). As to conditions: primary human bronchial epithelial cells; actives raise or lower the signal. The essentials: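 Primary human bronchial epithelial cells, with IP-10 measured by ELISA 24 hours after chemical dosing. Bidirectional fit against DMSO; cytotoxicity checked by SRB total protein staining in parallel cultures.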

Read-out in assay [13]: Monokine induced gamma interferon (MIG), CXCL9 (gene 4283)
Kind of assay: BSK_BE3C_MIG: BioMAP Diversity Plus: BE3C Assay for Monokine induced gamma interferon (MIG) Biomarker Activity (AID 2283035). As to conditions: primary human bronchial epithelial cells; actives raise or lower the signal. In a few lines:
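ELISA read-out of MIG in human lung bronchial epithelial primary cultures, 24 h post-dosing. Bidirectional curve fit vs DMSO baseline.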

Read-out in assay [14]: Transforming growth factor beta 1 (TGFb1), TGFB1 (gene 7040)
Description: BSK_BE3C_TGFb1: BioMAP Diversity Plus: BE3C Assay for Transforming growth factor beta 1 (TGFb1) Biomarker Activity (AID 2283036). As to conditions: primary human bronchial epithelial cells; actives raise or lower the signal. The essentials: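 Primary human bronchial epithelial cells dosed with chemical; TGF-b1 measured by ELISA 24 h after dosing. Bidirectional curve fitting against DMSO negative control; SRB total-protein staining in parallel cultures gauged cytotoxicity.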

Read-out in assay [15]: Plasminogen activator inhibitor-1 (PAI1), SERPINE1 (gene 5054)
Kind of assay: BSK_BE3C_PAI1: BioMAP Diversity Plus: BE3C Assay for Plasminogen activator inhibitor-1 (PAI1) Biomarker Activity (AID 2283037). As to conditions: primary human bronchial epithelial cells; actives raise or lower the signal. In a few lines:
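Primary human bronchial epithelial cells (BE3C system) exposed 24 h; PAI-1 quantified by ELISA. Parallel sulforhodamine B staining of total protein flags cytotoxicity. Bidirectional fit versus DMSO.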

Read-out in assay [16]: urokinase plasminogen activator (uPA), PLAU (gene 5328)
Kind of assay: BSK_BE3C_uPA: BioMAP Diversity Plus: BE3C Assay for urokinase plasminogen activator (uPA) Biomarker Activity (AID 2283038).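 On outcome: uPA protein level quantified by ELISA in cell cultures; uPA read one day after compound addition.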 Particulars: primary human bronchial epithelial cells; actives raise or lower the signal. The essentials: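 Human primary bronchial epithelial cells were exposed to chemical for 24 h, then uPA levels were measured by ELISA. Responses were fitted bidirectionally against DMSO as negative control and baseline. Parallel SRB staining of total protein gauged overt cytotoxicity.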

Read-out in assay [17]: Urokinase-type plasminogen activator receptor (uPAR), PLAUR (gene 5329)
Kind of assay: BSK_BE3C_uPAR: BioMAP Diversity Plus: BE3C Assay for Urokinase-type plasminogen activator receptor (uPAR) Biomarker Activity (AID 2283039).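 On outcome: cells exposed to compound for one day before measurement.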 As to conditions: primary human bronchial epithelial cells; actives raise or lower the signal. The essentials: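 Primary human bronchial epithelial cells dosed for 24 h; uPAR quantified by ELISA with bidirectional fitting against DMSO. Overt cytotoxicity assessed in parallel cultures by SRB total-protein staining (0.1% SRB, 560 nm).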

Read-out in assay [18]: Vascular endothelial growth factor receptor 2 (Homo sapiens) (UniProt P35968)
Description: BSK_4H_VEGFRII: BioMAP Diversity Plus: 4H Assay for Vascular endothelial growth factor receptor 2 (VEGFR2) Biomarker Activity (AID 2283031).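 On AC50: cell-surface VEGFR2 protein level quantified by ELISA.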 Particulars: primary human endothelial cells (HUVEC); actives raise or lower the signal. In a few lines: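 Primary human umbilical vein endothelial cells in the BioMAP 4H system were dosed with test chemical, and 24 h later VEGFRII was measured by ELISA. Activity was fitted bidirectionally against DMSO as negative control and baseline.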

Read-out in assay [19]: Vascular cell adhesion molecule 1 (VCAM1), VCAM1 (gene 7412)
Description: BSK_4H_VCAM1: BioMAP Diversity Plus: 4H Assay for Vascular cell adhesion molecule 1 (VCAM1) Biomarker Activity (AID 2283033). Particulars: primary human endothelial cells (HUVEC); actives raise or lower the signal. In a few lines:
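Primary human umbilical vein endothelial cells, 4H stimulation system, treated for 24 h; cell-surface VCAM-1 quantified by ELISA. Bidirectional fitting against DMSO; cytotoxicity tracked by SRB total-protein staining in parallel cultures.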

Activity calls are given as the source filed them. How the source made its calls: active means hit-call score of the fitted dose curve at least 0.9, where 1 is the maximum; inactive means score below 0.9.

As usually defined, the AC50 is the midpoint of the concentration-response curve, whichever way the signal moves. For the molecule `C=C(C)CN(CC)c1c([N+](=O)[O-])cc(C(F)(F)F)cc1[N+](=O)[O-]`, the result in assay [1], in assay [2], in [3], in [5], in assay [6] and in assay [7] was inactive. The result in assay [8], in assay [9], in [10], in assay [11], in [12] and in assay [13] was inactive. For the same molecule, the outcome in [14], in assay [15], in [16] and in assay [17] was inactive. The AC50 in [4] is 30 µM (active).

Turning to `CC1(C)CCC(=Cc2ccc(Cl)cc2)C1(O)Cn1cncn1` (configuration not stated), the values for the AC50 in assay [1] and in [7] were 5.3 µM (active) and 0.803 µM (active), respectively. Moreover, the result in [2], in [3], in assay [4], in assay [5], in assay [6] and in [8] was inactive. The outcome in assay [9], in [10], in [18], in assay [11], in [19] and in assay [12] was inactive. Besides, the result in assay [13], in assay [14], in [15], in assay [16] and in assay [17] was inactive.

Turning to `COCC(=O)N(c1c(C)cccc1C)C(C)C(=O)OC` (configuration not stated), the result in assay [1], in [2], in assay [3], in assay [4], in [5] and in assay [6] was inactive. In addition, the result in [7], in assay [8], in [9], in assay [10], in assay [18] and in assay [11] was inactive. The outcome in assay [12], in assay [13], in assay [14], in assay [15], in assay [16] and in assay [17] was inactive.

`COc1cc(Cl)c(OC)cc1Cl`: the result in assay [1], in assay [2], in assay [3], in assay [4], in [5] and in assay [6] was inactive. The result in [8], in assay [9], in assay [10], in assay [11], in assay [12] and in assay [13] was inactive. Moreover, the result in assay [14], in assay [15], in assay [16] and in assay [17] was inactive. For the same molecule, in assay [7], the AC50 was 3.09 µM (active).

In the case of `Nc1cnn(-c2ccccc2)c(=O)c1Cl`, the result in assay [1], in [2], in [3], in assay [4], in [5] and in assay [6] was inactive. Further, the outcome in assay [7], in [8], in [9], in assay [10], in assay [18] and in assay [11] was inactive. The result in [12], in assay [13], in assay [14], in assay [15], in assay [16] and in [17] was inactive.

As to `CCOc1cc(C(C)(C)C)ccc1C1COC(c2c(F)cccc2F)=N1` (configuration not stated), the AC50 was 29.8 µM (active) in assay [1]; 23.9 µM (active) in [2]; 32.1 µM (active) in assay [3]; 15.1 µM (active) in assay [4]; 10.3 µM (active) in [5]; 22.2 µM (active) in assay [6]. Further, the AC50 is 27.6 µM (active) in [7]; 20 µM (active) in [8]; 33 µM (active) in assay [10]; 22.8 µM (active) in assay [18]; 14.3 µM (active) in assay [11]; 16.3 µM (active) in assay [12]. For the same molecule, the AC50 in assay [15] is 19 µM (active); in assay [16], 20 µM (active); in [17], 6.6 µM (active). Also, the outcome in assay [9], in assay [13] and in assay [14] was inactive.
